High-throughput results (PubChem BioAssay)
The list is not random: actives were taken first. Their share in the collection is about 3.6%.
Peg3 prom inh: inhibitors of Peg3 promoter; HeLa PEG-Prom luciferase reporter, luminescence, overnight; hit rate 1.7% among 360,000; inhibition, % at 20 µM;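 active = inhibition of at least 50% at 20 µM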
Mdm2-MdmX inh: inhibitors of human Mdm2/MdmX interaction. SaOS-2 split-luciferase Mdm2/MdmX complementation, luminescence. hit rate 3% among 330,000. inhibition, % at 8 µM;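 active = inhibition of at least 50% at 8 µM in the primary screen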
Target sequence (O15151 whole entry, looked up): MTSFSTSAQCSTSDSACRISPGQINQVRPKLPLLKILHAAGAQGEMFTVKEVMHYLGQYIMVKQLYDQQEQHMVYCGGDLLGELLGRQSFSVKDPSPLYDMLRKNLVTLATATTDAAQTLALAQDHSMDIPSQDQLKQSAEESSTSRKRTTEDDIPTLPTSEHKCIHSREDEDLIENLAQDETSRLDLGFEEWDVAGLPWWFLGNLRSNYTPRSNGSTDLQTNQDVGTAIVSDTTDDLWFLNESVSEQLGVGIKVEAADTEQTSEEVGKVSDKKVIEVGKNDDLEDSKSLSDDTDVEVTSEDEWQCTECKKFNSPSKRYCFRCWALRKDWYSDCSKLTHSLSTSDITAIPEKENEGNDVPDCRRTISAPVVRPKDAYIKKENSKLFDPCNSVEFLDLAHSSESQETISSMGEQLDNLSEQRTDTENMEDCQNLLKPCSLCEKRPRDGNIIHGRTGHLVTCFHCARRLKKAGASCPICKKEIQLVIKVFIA
Target sequence (Q00987 whole entry, looked up): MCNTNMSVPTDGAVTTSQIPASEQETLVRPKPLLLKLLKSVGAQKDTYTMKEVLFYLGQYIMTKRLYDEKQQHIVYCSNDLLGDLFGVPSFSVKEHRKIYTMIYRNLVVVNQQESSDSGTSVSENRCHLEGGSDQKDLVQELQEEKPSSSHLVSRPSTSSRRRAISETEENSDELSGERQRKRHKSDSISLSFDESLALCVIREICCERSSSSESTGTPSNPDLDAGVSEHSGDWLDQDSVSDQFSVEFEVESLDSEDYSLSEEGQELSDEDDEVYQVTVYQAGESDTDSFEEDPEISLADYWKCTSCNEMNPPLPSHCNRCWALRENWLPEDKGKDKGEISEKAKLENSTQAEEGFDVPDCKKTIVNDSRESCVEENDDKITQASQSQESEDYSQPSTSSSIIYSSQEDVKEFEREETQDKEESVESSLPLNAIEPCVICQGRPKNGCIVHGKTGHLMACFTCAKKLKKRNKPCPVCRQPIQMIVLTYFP
LGR2 inh: Drosophila LGR2 receptor signaling inhibition. HEK293 LGR2, CRE-luciferase, bursicon-stimulated, 4 h. inhibition, % at 9.99 µM. hit rate 0.35% among 380,000. AID 720647;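 active = drop in luminescence signal, shown as inhibition above about 50% in the replicate tests, limit read from the data, passing the limit was not always enough; inconclusive = probably only some replicates passing the limit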;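 note: agonist challenge used bursicon conditioned medium at about half maximal strength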
KKLEB tox: CF airway cell cytotoxicity counter-screen; activity change (cytotoxicity), % at 5 µM; KKLEB CF airway cells viability, ATPlite luminescence, overnight; hits give low values; cells stimulated with P. aeruginosa culture filtrate; hit rate 0.36% among 360,000; AID 602141;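 active = corrected activity change at or below -50% at 5 µM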
CF NFkB inh: inhibitors of cystic fibrosis induced NF-kB. AID 588850. KKLEB NF-kB-GFP reporter, PAF-induced, GFP fluorescence overnight. inhibition, % at 5 µM. hit rate 0.86% among 360,000;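 active = at least 50% inhibition at 5 µM, scaled per plate between neutral and stimulator controls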;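 note: PAF is a Pseudomonas aeruginosa culture filtrate used as stimulus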
HSP90 inh: blocks HSP90-mediated luciferase refolding in reticulocyte lysate | Rabbit reticulocyte lysate, luciferase refolding luminescence, 3 h | inhibition, % at 5.6 µM | hit rate 0.91% among 290,000 | AID 1789;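 active = inhibition above the screen-wide mean plus 3 SD, computed separately per campaign, cut at about 16% in these data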;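 note: inhibitors lower the luminescence because luciferase stays unfolded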
Numbers stand for hits.

Screening COC(=O)c1ccc(/C=C(\C#N)C(=O)NC(C)c2ccccc2)cc1 (configuration not stated) returned Peg3 prom inh 104, Mdm2-MdmX inh inactive, LGR2 inh inactive, KKLEB tox inactive, CF NFkB inh 77 and HSP90 inh inactive.
Screening CCCC(=O)Nc1ccc2c(c1)C(=O)N(C)[C@@H]1CC[C@H](CC(=O)NC3CCCC3)O[C@H]1CO2 returned LGR2 inh inactive.
For Cc1ccc(-c2cc(=O)c3cc(C)ccc3[nH]2)cc1 the results were Peg3 prom inh inactive, Mdm2-MdmX inh inactive, LGR2 inh 52.6, KKLEB tox inactive, CF NFkB inh inactive and HSP90 inh inactive.
CCC(C)NCCCOc1ccc(Cl)cc1C(C)(C)C (configuration not stated) was read as Peg3 prom inh inactive, Mdm2-MdmX inh inactive, LGR2 inh inactive, KKLEB tox inactive, CF NFkB inh inactive and HSP90 inh inactive.
For COc1ccc(/C(N)=N/OC(=O)c2cccs2)cc1 the results were Peg3 prom inh inactive, Mdm2-MdmX inh inactive, LGR2 inh 70.3, KKLEB tox inactive, CF NFkB inh inactive and HSP90 inh inactive.
`Cc1ccc(S(=O)(=O)Nc2ccc3c(c2)C(=O)N([C@H](C)CO)C[C@H](C)[C@@H](CN(C)S(=O)(=O)c2ccc(C)cc2)O3)cc1` gave LGR2 inh inactive.
O=C(CN1CC(=O)Oc2ccccc21)OCC(=O)c1ccccc1 was read as Peg3 prom inh 59, Mdm2-MdmX inh inactive, LGR2 inh inactive, KKLEB tox -59, CF NFkB inh 50 and HSP90 inh inactive.
`Cc1nc2nc(C)n(CCN3CCOCC3)c(=O)c2c(-c2cccc([N+](=O)[O-])c2)c1C(=O)CCCCCCCCCCN1CCC(c2ccccc2)(c2ccccc2)CC1` gave Peg3 prom inh 95, LGR2 inh inactive, KKLEB tox inactive and CF NFkB inh inactive.
Screening CCOC(=O)N1CCN(C(=O)c2ccc3c(c2)N(C)C(=O)/C(=C\c2ccc(OCC)c(OC)c2)S3)CC1 returned Peg3 prom inh 52.6, Mdm2-MdmX inh inactive, LGR2 inh inactive, KKLEB tox inactive, CF NFkB inh inactive and HSP90 inh inactive.
For COc1ccc(N(C(=O)Cn2nnc(-c3ccccc3F)n2)C(C(=O)NCC2CCCO2)c2ccc(Cl)cc2)cc1 (configuration not stated) the results were Peg3 prom inh 58, Mdm2-MdmX inh inactive, LGR2 inh inactive, KKLEB tox inactive, CF NFkB inh inactive and HSP90 inh inactive.
For O=C(N/N=C/c1ccc[nH]1)c1ccc(O)cc1 the results were Peg3 prom inh inactive, Mdm2-MdmX inh inactive, LGR2 inh inactive, KKLEB tox inactive, CF NFkB inh inactive and HSP90 inh inactive.
`Cc1noc(C)c1NC(=O)N[C@H]1CC[C@@H](CC(=O)N2CCN(C)CC2)O[C@@H]1CO` gave LGR2 inh inactive.
Screening C[C@H]1CN([C@@H](C)CO)C(=O)c2cccc(NC(=O)C3CC3)c2O[C@@H]1CN(C)S(=O)(=O)c1cccs1 returned LGR2 inh inactive.
For COc1cccc(C(=O)O/N=C(\N)c2ccc(C)cc2)c1 the results were Peg3 prom inh inactive, Mdm2-MdmX inh inactive, LGR2 inh inactive, KKLEB tox inactive, CF NFkB inh inactive and HSP90 inh inactive.
For O=C(Nc1ccc(Oc2cccnc2)cc1)c1ccc([N+](=O)[O-])cc1 the results were Peg3 prom inh inactive, Mdm2-MdmX inh inactive, LGR2 inh inactive, KKLEB tox inactive, CF NFkB inh inactive and HSP90 inh inactive.
For CCOC(=O)c1sc2nccc(N(C)C)c2c1N=CN(C)C the results were Peg3 prom inh inactive, Mdm2-MdmX inh inactive, KKLEB tox inactive, CF NFkB inh inactive and HSP90 inh inactive.
Screening CC(C)NC(=O)Nc1ccc2c(c1)C(=O)N([C@@H](C)CO)C[C@@H](C)[C@@H](CN(C)Cc1ccc(C(F)(F)F)cc1)O2 returned LGR2 inh inactive.
`CC(=O)Nc1cccc(-c2ccnc3c2CC(C(=O)Nc2cccc(Oc4ccccc4)c2)O3)c1` (configuration not stated) gave Peg3 prom inh 50.5, LGR2 inh inactive, KKLEB tox inactive and CF NFkB inh inactive.
CO[C@@H]1CN(C)C(=O)c2cc(NC(C)=O)ccc2OC[C@H](C)N(CCc2ccccc2)C[C@@H]1C was read as LGR2 inh inactive.
O=C(Nc1cccc(O)c1)C(=O)Nc1ccccn1 was read as Peg3 prom inh inactive, Mdm2-MdmX inh inactive, LGR2 inh 78, KKLEB tox inactive, CF NFkB inh inactive and HSP90 inh 37.
For CCC(=O)N1[C@H](CO)[C@H]2c3ccccc3N(S(=O)(=O)c3ccccc3C)C[C@H]21 the results were LGR2 inh inactive.
For CN(C)CCCN(C(=O)COc1ccc(Cl)cc1)c1nc2cc3c(cc2s1)OCO3 the results were Peg3 prom inh 64.4, Mdm2-MdmX inh inactive, LGR2 inh inactive, KKLEB tox inactive, CF NFkB inh inactive and HSP90 inh inactive.
Screening CCCOc1ccc(-c2nnc(-c3ccncc3)o2)cc1 returned Peg3 prom inh inactive, Mdm2-MdmX inh inactive, KKLEB tox -52.7, CF NFkB inh inactive and HSP90 inh inactive.
Screening CCOc1ccc(CCN2C(=S)N([C@@H](CC(C)C)CN3CCCC3CN3C(=S)NC[C@@H]3Cc3ccc(O)cc3)C[C@@H]2Cc2ccc(O)cc2)cc1 (some centres not stated) returned Peg3 prom inh 86.9, LGR2 inh inactive, KKLEB tox inactive and CF NFkB inh inactive.
`C[C@H](CO)N1C[C@H](C)[C@@H](CN(C)Cc2ccc(Cl)c(Cl)c2)Oc2ccc(N(C)C)cc2CC1=O` gave LGR2 inh inactive.
C[C@@H]1CN([C@H](C)CO)C(=O)c2cc(NC(=O)c3ccncc3)ccc2O[C@H]1CN(C)S(C)(=O)=O was read as LGR2 inh inactive.
C[C@@H]1C[C@@H]2OC(=O)[C@]3(C)[C@H]2[C@@H](OC3(C)O)[C@]2(C)C(=O)C=C[C@H]12 (some centres not stated) was read as Peg3 prom inh inactive, Mdm2-MdmX inh inactive, LGR2 inh inactive, KKLEB tox inactive and CF NFkB inh inactive.
For C[C@@H]1CN([C@@H](C)CO)C(=O)c2cccc(NS(=O)(=O)c3cn(C)cn3)c2O[C@@H]1CN(C)C(=O)Nc1ccc2c(c1)OCO2 the results were LGR2 inh inactive.
CCOc1ccc(CCN2C(=S)N([C@@H](CC(C)C)CN3CCCC3CN3C(=S)NC[C@@H]3Cc3ccc(O)cc3)C[C@@H]2Cc2ccccc2)cc1 (some centres not stated) was read as Peg3 prom inh inactive, LGR2 inh inactive, KKLEB tox inactive and CF NFkB inh inactive.
For COc1ccc(CC(=O)Nc2nc(-c3ccc(OC)c(OC)c3)cs2)cc1OC the results were Peg3 prom inh inactive, Mdm2-MdmX inh inactive, LGR2 inh inactive, KKLEB tox inactive, CF NFkB inh inactive and HSP90 inh inactive.
